# The campaign covered roughly 650,000 compounds. About 5,900 (0.91%) were called active. The sample as a whole holds a higher share of actives than the screen did. Unmarked numbers belong to inactive results. Rule as the data show it: active = inhibition above about 50%; inactive = the rest.
# Target: Microphthalmia-associated transcription factor (Homo sapiens) (UniProt O75030)
# Assay: MITF inhibitors, primary screen, biochemical, AlphaScreen, human (AID 1259374);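 also: 0% = vehicle wells with protein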
# Settings: AlphaScreen MITF homodimerization, bead proximity signal; at 2.6 µM; hits give high values
# Sequence of Microphthalmia-associated transcription factor (Homo sapiens) (O75030 whole entry, looked up): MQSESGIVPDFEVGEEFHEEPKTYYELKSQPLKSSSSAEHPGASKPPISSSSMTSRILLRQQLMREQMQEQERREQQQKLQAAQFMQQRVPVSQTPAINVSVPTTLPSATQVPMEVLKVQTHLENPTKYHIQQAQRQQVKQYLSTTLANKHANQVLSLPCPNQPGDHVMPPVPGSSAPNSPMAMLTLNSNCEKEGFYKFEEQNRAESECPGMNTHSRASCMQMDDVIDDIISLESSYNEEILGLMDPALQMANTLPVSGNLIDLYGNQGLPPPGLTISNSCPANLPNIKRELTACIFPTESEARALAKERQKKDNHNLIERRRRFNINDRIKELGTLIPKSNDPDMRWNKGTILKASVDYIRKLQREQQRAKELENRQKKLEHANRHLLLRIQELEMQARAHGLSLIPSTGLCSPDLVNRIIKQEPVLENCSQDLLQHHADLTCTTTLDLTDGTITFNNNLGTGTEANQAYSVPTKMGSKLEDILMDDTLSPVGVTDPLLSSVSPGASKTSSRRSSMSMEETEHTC
row,SMILES,inhibition
1,COC(NC(=O)c1ccco1)C(Cl)(Cl)Cl (stereo not drawn),17.3%
2,CN1CCN(c2cc3[nH]c(=S)[nH]c3cc2F)CC1,-8%
3,COc1ccccc1CN1CCN(C(=O)Cc2ccccc2)CC1,57.1% (active)
4,C=CCN1C(=O)NC(=O)/C(=C/c2ccc(O)c(OC)c2)C1=O,-1.51%
5,CC(c1ccccc1F)n1cc(C(=O)NC2CC2)nn1 (stereo not drawn),-9.15%
6,COc1ccc(Cl)cc1C(=O)C1CCCN(Cc2ncc[nH]2)C1 (stereo not drawn),7.6%
7,Cc1ccccc1OCC(=O)N1CCN(CCNC(=O)c2ccc3c(c2)OCO3)CC1,-3.05%
8,Cc1cc(C=O)c(C)n1Cc1ccco1,3.63%
9,CCCCn1c(C)c(C(=O)OCC)c2cc(OC(=O)COc3ccccc3)c3ccccc3c21,-5.32%
10,Fc1cccc(Cl)c1CNC1CN2CCC1CC2 (stereo not drawn),2.47%
11,Cc1ccccc1N1C(=O)NC(=O)/C(=C\c2cc(C)n(-c3ccccc3C(=O)O)c2C)C1=O,15.6%
12,CCC(C)N1CCN(Cc2ccc(SC)cc2)CC1 (stereo not drawn),65.1% (active)
13,Fc1ccc(CN2CCN(c3ccccc3)CC2)cc1F,40.2%
14,COc1cc(CN2CCN(C)CC2)ccc1O,41.2%
15,O=C1NC(=S)N(Cc2ccco2)C(=O)/C1=C\c1ccc(-c2ccc([N+](=O)[O-])cc2)o1,89.9% (active)
16,CCN1CCN(Cc2ccc3ccccc3c2)CC1,3.25%
17,CC(C)CN(Cc1c(O)ccc2c(=O)c(-c3ccccc3)coc12)CC(C)C,-5.09%
18,CCOC(=O)C1C2NC(=S)N(c3ccc(F)cc3)C1(C)Oc1c(OCC)cccc12 (stereo not drawn),55.5% (active)
19,Clc1ccc(CN2CCN(Cc3ccc(Cl)cc3)CC2)cc1,31.9%
20,O=[N+]([O-])c1ccc(CNCCc2c[nH]c3ccccc23)cc1,25.3%

row,SMILES,inhibition
1,CCC(=O)c1ccc(N2CCN(C)CC2)c(F)c1,-2.65%
2,COc1ccc(CNCCc2c[nH]c3ccccc23)cc1OC,13.6%
3,CS(=O)(=O)Nc1ccc(C#N)c(Cl)c1,-2.59%
4,c1cc2c(cc1NC1=NCCCS1)OCCO2,2.15%
5,O=[N+]([O-])c1ccc(N2CCCCC2)c2cccnc12,27.4%
6,c1cncc(CNCCc2c[nH]c3ccccc23)c1,84% (active)
7,CSc1ccccc1NC(=O)CN(C)CC(=O)Nc1ccc(C#N)c(Cl)c1,82.2% (active)
8,Cc1cccc(-n2c(CN3C(=O)c4ccccc4C3=O)nc3ccccc3c2=O)c1,8.78%
9,COc1cc(CN2CCN(Cc3ccccc3)CC2)cc(I)c1O,-2.51%
10,O=C1NC(=S)NC(=O)C1=Cc1ccc(OCc2ccccc2)c(C(=O)O)c1,18.7%
11,Cc1cc(/C=C2/C(=O)NC(=O)N(Cc3ccco3)C2=O)c(C)n1-c1ccc(C(=O)O)cc1,80.4% (active)
12,Cc1cc(C=C2C(=O)NC(=S)NC2=O)c(C)n1-c1ccccc1C(F)(F)F,8.02%
13,CSCCC(NC(=O)c1ccco1)C(=O)OCC(=O)Nc1ccc(C#N)c(Cl)c1 (stereo not drawn),4.56%
14,O=C(CN1CCCC1)c1ccccc1Br,-5.43%
15,CCNC(=S)N1CC2CC(C1)c1cccc(=O)n1C2 (stereo not drawn),-9.28%
16,COc1ccc(CN2CCN(CCO)CC2)c(OC)c1OC,-8.5%
17,Cc1ccc(CN2CCN(C(=O)COc3cccc(C)c3)CC2)cc1,43.5%
18,c1ccc(-c2ccnc3nc4ccccc4n23)cc1,7.67%
19,COc1ccccc1CCNCc1ccc(C)cc1,24.2%
20,COc1ccc(CN2CCN(c3ccc(C(C)=O)cc3)CC2)cc1,18.3%

row,SMILES,inhibition
1,C(#CC1CC1)CN(C1CCCCC1)C1CCCCC1,83.7% (active)
2,Cc1cnc2nc3c(cc2c1)CN(Cc1cccnc1)CC3,-8.7%
3,CCOC(=O)C1C2NC(=S)N(c3ccc(CC)cc3)C1(C)Oc1c(OC)cccc12 (stereo not drawn),39.5%
4,COc1cc(CN2CCN(c3ccccc3)CC2)cc(OC)c1,5.15%
5,CN1CN/C(=N\[N+](=O)[O-])N(Cc2ccco2)C1,-9.51%
6,Cc1cccc(OCC(=O)N2CCN(Cc3ccccc3)CC2)c1C,13%
7,CCCN1CCN(C(=O)Cc2nc(-c3ccc(OC)cc3)no2)CC1,1.81%
8,COc1ccccc1CN1CCN(Cc2ccc(Br)cc2)CC1,77.5% (active)
9,O=C(COc1ccccc1)N1CCN(Cc2cccc(Oc3ccccc3)c2)CC1,32.3%
10,Cc1nn(CC(=O)N2CCC3(CC2)OCCO3)c(=O)c2cccn12,-10.4%
11,COc1ccccc1N1C(=O)NC(=O)/C(=C\c2ccc(Cl)cc2Cl)C1=O,-0.45%
12,COc1cc(NC(=O)CCc2nc(C3=CCN(C)CC3)no2)cc(OC)c1OC,51.6% (active)
13,CC12CCC(=O)C=C1CC[C@@H]1[C@@H]2CCC2(C)[C@@H](O)CC[C@@H]12 (stereo partly drawn),3.34%
14,CCN1CCc2nc3ccccc3c(C(=O)O)c2C1,61.5% (active)
15,CCOC(=O)C1C2NC(=S)NC1(C)Oc1cc(OC)ccc12 (stereo not drawn),13.6%
16,COc1cccc(-n2c(/C=C/c3cccnc3)nc3ccccc3c2=O)c1,-8.02%
17,COc1ccc(CN2CCN(C(C)C)CC2)cc1,57% (active)
18,O=[N+]([O-])c1ccccc1C[N+]12CCC(CC1)C(O)C2 (stereo not drawn),8.77%

# — PubChem BioAssay AID1259374 (The Scripps Research Institute Molecular Screening Center, 2018)
